Laboratory results published in PubChem BioAssay AID504333 (National Center for Advancing Translational Sciences (NCATS), 2011).
The campaign covered roughly 360,000 compounds. About 16,000 (4.4%) were called active. Not shown: some 9% with an inconclusive outcome. The list comes from a sample in which actives are over-represented; it also holds similar structures and randomly drawn compounds. Unmarked numbers belong to inactive results. Calls come from the whole dose curve; as a rule, active = well fitted inhibition curve with a large enough effect; inconclusive = small, poorly fitted or top-dose-only effect; inactive = no such curve, though single readings can be large or run the other way.

These compounds were tested against Bromodomain adjacent to zinc finger domain protein 2B (Homo sapiens) (UniProt Q9UIF8) (assay: qHTS Assay for Inhibitors of BAZ2B). Settings: AlphaScreen BAZ2B-H3K14Ac peptide displacement; series mostly up to 114 µM; activity change, negative = inhibition: at the top concentration.
Bromodomain adjacent to zinc finger domain protein 2B (Homo sapiens), sequence (Q9UIF8 whole entry, looked up, the tested form may be a part): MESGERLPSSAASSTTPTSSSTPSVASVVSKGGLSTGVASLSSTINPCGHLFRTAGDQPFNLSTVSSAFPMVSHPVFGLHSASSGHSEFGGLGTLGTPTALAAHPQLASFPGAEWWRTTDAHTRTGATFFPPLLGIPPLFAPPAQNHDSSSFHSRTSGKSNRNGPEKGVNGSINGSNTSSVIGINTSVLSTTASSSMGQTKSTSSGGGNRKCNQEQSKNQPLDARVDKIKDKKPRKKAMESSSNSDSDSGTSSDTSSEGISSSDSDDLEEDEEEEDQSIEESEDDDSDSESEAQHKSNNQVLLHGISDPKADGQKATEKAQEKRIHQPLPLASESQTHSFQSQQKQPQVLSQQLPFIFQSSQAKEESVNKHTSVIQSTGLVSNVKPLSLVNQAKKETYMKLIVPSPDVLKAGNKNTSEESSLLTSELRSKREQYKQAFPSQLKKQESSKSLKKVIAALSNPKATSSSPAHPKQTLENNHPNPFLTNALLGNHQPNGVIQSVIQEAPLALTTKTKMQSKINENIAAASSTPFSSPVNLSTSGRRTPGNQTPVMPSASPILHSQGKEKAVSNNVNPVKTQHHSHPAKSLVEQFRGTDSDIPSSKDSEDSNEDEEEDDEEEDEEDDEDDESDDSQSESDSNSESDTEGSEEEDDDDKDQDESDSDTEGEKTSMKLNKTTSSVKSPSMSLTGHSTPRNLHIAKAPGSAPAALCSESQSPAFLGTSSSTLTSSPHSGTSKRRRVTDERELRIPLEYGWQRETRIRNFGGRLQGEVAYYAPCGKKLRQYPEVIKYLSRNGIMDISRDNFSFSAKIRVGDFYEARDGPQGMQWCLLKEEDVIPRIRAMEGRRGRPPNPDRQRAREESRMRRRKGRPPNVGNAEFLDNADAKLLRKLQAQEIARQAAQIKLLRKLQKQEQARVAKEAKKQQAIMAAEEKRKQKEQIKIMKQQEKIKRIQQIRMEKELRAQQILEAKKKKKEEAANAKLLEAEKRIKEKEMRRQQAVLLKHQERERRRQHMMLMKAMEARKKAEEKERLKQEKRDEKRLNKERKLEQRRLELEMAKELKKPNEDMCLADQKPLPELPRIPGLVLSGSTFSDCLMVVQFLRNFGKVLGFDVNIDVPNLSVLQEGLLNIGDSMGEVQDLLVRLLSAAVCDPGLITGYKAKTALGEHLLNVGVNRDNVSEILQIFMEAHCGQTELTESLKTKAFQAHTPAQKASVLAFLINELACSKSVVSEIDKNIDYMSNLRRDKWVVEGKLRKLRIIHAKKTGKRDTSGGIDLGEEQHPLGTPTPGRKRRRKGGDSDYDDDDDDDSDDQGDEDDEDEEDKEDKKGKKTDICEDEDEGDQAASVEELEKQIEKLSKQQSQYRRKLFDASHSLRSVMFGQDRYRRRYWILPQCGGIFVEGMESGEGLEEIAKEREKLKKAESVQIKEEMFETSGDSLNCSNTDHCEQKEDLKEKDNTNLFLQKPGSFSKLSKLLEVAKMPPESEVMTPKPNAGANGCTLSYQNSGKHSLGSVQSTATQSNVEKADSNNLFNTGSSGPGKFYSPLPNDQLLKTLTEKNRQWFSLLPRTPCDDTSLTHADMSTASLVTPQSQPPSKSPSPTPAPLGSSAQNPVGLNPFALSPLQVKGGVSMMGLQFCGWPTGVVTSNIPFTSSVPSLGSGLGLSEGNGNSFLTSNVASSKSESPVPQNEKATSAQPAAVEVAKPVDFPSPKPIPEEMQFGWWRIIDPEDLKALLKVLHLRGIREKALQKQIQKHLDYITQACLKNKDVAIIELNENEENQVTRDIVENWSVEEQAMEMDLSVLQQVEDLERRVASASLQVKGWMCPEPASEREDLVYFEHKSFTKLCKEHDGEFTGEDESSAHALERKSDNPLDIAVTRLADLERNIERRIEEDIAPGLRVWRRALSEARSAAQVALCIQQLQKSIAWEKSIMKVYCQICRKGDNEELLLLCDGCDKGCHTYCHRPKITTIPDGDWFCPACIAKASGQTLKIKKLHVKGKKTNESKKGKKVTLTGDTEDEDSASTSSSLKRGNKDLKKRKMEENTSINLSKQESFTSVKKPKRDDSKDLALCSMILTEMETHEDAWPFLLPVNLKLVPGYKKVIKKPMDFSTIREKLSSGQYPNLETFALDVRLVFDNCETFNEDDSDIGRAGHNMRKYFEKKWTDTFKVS
How it was run: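 Complex of BAZ2B and biotin-H3K14Ac (50 nM apiece) forms over 30 min at RT, then faces library compounds up to 110 uM for another 30 min; AlphaScreen beads added, 20 min dark incubation, luminescence read.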
% is set by controls: 0 for no effect and ±100 for the full control effect; potency is the fitted concentration of half-maximal effect.
Note: nearly all actives have a fitted effect of over 60% in size.

Compared with `O=[N+]([O-])c1ccccc1OCCCCN1CCCCC1`, `O=C(COc1ccccc1[N+](=O)[O-])NC1CC1` is lower in “activity change, negative = inhibition” value: 5.81% for the first, -4.34% for the second.

Compared with `CC1CC(C)CN(CCOc2cccc3ccccc23)C1` (configuration not stated), `COc1ccc2nc(SCc3ccccc3)nc(C)c2c1` is higher in “activity change, negative = inhibition” value: -2.56% for the first, 199% for the second.

Going from `Cc1ccccc1CNC(=O)CCc1cn(Cc2ccccc2C)c2ccccc12` to `COc1ccccc1C(=O)NCCn1cc(SCc2ccccc2Cl)c2ccccc21`, the “activity change, negative = inhibition” value falls from -10.3% to -19.3%.

Compared with `CCc1cc2c(cc3c(=O)n(CC(=O)NCc4cccc(Cl)c4)nc(CC)n32)s1`, `Cc1ccc2c(=O)c(C(=O)c3cccc(Cl)c3)cn(CC(=O)NCc3ccccc3)c2n1` is higher in “activity change, negative = inhibition” value: -7.23% for the first, 0.489% for the second.

Compared with `O=C(COc1ccccc1[N+](=O)[O-])N/N=C/c1ccc[nH]1`, `COc1ccc(-c2nn(-c3ccccc3)cc2/C=C\C(=O)N2CCOCC2)cc1[N+](=O)[O-]` is higher in “activity change, negative = inhibition” value: -11.5% for the first, 3.98% for the second.

Compared with `CC(NC(=O)c1cc(Sc2ccc(F)cc2F)nc2ccccc12)c1ccccc1` (configuration not stated), `Fc1ccc(Nc2nc(SCc3ccccc3Cl)nc3ccccc23)cc1` is lower in “activity change, negative = inhibition” value: 1.71% for the first, -4.01% for the second.

Going from `O=C(CN1c2ccccc2S(=O)(=O)c2ccccc21)Nc1cccc(C(F)(F)F)c1` to `Cc1ccc(-c2nn(-c3ccccc3)cc2/C=C/C(=O)Nc2cccc(S(N)(=O)=O)c2)cc1`, the “activity change, negative = inhibition” value falls from -20% to -24.1%.

Compared with `CCOC(=O)c1ccc(NC(=O)CC2C(=O)N(c3ccccc3)C(=O)N2Cc2cccs2)cc1` (configuration not stated), `CCOC(=O)c1ccc(NC(=O)C2CC(=O)NC(=Nc3ccc(C)c(C)c3)S2)cc1` (configuration not stated) is higher in “activity change, negative = inhibition” value: -17.8% for the first, -0.662% for the second.

First: Cc1ccc(CS(=O)(=O)c2ncc(Cl)c(C(=O)Nc3nnc(C)s3)n2)cc1
Second: Cc1cccc(NC(=O)c2nc(S(=O)(=O)Cc3ccccc3)ncc2Cl)c1
The “activity change, negative = inhibition” value of the first is lower: -35.7% for the first, -35.2% for the second.

Going from `Fc1ccc(-n2ncc3c(Nc4ccc(Oc5ccccc5)cc4)ncnc32)cc1` to `O=C(NCCCc1ccccc1)c1ccc2c(c1)sc1nc(-c3ccc(F)cc3)cn12`, the “activity change, negative = inhibition” value falls from 2.34% to -22.3%.

Compared with `CCOc1ccccc1NC(=O)c1ccc2c(c1)CCN2S(=O)(=O)c1ccc(C)cc1`, `CCOC(=O)c1ccc(CN(Cc2ccccc2)S(=O)(=O)c2ccc(Cl)cc2)cc1` is higher in “activity change, negative = inhibition” value: -25.9% for the first, 47.5% for the second.

Going from `Cc1ccc(NC(=O)CCC(=O)N/N=C/c2ccco2)c(C)c1` to `COc1ccccc1CNC(=O)NCc1noc2ccc(C)cc12`, the “activity change, negative = inhibition” value rises from -32.8% to -0.276%.

Compared with `COc1ccc(-c2nc(CN3CCN(c4ncccn4)CC3)c(C)o2)cc1C`, `CN(C)C(=O)c1nc2ccc(Cl)cn2c1CN1CCN(c2ncccn2)CC1` is higher in “activity change, negative = inhibition” value: -3.56% for the first, 4.33% for the second.

Going from `C/C(=N\N1CCN(Cc2ccc(C)cc2)CC1)c1ccco1` to `CC(C)CC(=O)N1CCN(Cc2cccc(Cl)c2)CC1`, the “activity change, negative = inhibition” value rises from -28.7% to -27.4%.

First: Cc1oc2ccc(O)c(CN3CCCCC3)c2c1C(=O)Nc1cccc(C(F)(F)F)c1
Second: COc1cccc(CNC(=O)c2ccc3c(Cl)c4c(nc3c2)CCCC4)c1
The “activity change, negative = inhibition” value of the first is lower: -14.8% for the first, -9.46% for the second.

First: Cc1ccc(CNC(=O)Cn2c(=O)ccc3cc(S(=O)(=O)N4CCCC4)ccc32)cc1
Second: O=C(NC1CC(=O)N(c2ccc(F)cc2)C1)c1ccc(S(=O)(=O)N2CCCC2)cc1 (configuration not stated)
The “activity change, negative = inhibition” value of the first is higher: 1.64% for the first, -0.208% for the second.

Going from `Cc1cccc(NC(=O)C2CCCN2S(=O)(=O)c2cccc3nsnc23)c1C` (configuration not stated) to `Cc1ccc(C)c(N2CCN(c3ccc4cc(S(=O)(=O)N5CCC(C)CC5)ccc4n3)CC2)c1`, the “activity change, negative = inhibition” value falls from -17.8% to -30.7%.

Going from `CCC(=O)Nc1cccc(C(=O)OCc2cc(=O)n3nc(CC)sc3n2)c1` to `Cc1cc(OCCCC(=O)NCCN2C(=O)S/C(=C\c3cccnc3)C2=O)ccc1Cl`, the “activity change, negative = inhibition” value rises from -13.9% to 6.35%.

First: COc1ccc(-c2nn(-c3ccccc3)cc2CN2CCCO2)c(F)c1
Second: COc1ccc(C(=O)CCc2ccccc2O)c(OC)c1
The “activity change, negative = inhibition” value of the first is lower: -14.8% for the first, -6.81% for the second.

First: Cc1ccc(/C=C2/SC(=S)N(CCC(=O)NCCCN3CCOCC3)C2=O)cc1
Second: O=C1/C(=C\c2ccccc2Cl)SC(=S)N1CCC(=O)N1CCCc2ccccc21
The “activity change, negative = inhibition” value of the first is lower: -37.2% for the first, -33.1% for the second.

First: CN1C(=O)c2[nH]nc(-c3ccc(F)cc3)c2C1c1ccccn1 (configuration not stated)
Second: CSc1nc(-c2ccco2)nn1C(=O)CCc1ccccc1
The “activity change, negative = inhibition” value of the first is higher: 5.35% for the first, -5.3% for the second.

Compared with `COc1ccc(CCNC(=O)c2cc(=O)c3c(C)cc(C)cc3o2)cc1OC`, `COc1ccc(CCNC(=O)C(=O)NCC2OCCN2S(=O)(=O)c2ccc(F)cc2)cc1OC` (configuration not stated) is higher in “activity change, negative = inhibition” value: -3.78% for the first, -2.74% for the second.

Going from `COc1ccc(CNC(=O)c2cc3c(=O)[nH]c4ccc(C)cc4c3s2)c(OC)c1` to `COc1ccc(/C=C2/C(=O)OCc3cc(OC)c(OC)cc32)c(OC)c1`, the “activity change, negative = inhibition” value falls from 9.8% to -4.92%.

Compared with `CCOc1cc(CN2CCN(C(=O)CC(C)C)CC2)ccc1OC`, `Cc1cc(F)ccc1S(=O)(=O)N1CCCOC1CNC(=O)C(=O)NCCC1=CCCCC1` (configuration not stated) is lower in “activity change, negative = inhibition” value: 14.7% for the first, 1.88% for the second.

First: Cc1cc(OCC(=O)Nc2ncn[nH]2)c(C)c(C)c1Br
Second: Cn1nnnc1SCCCNCc1ccc(Cl)cc1
The “activity change, negative = inhibition” value of the first is lower: 0.164% for the first, 0.215% for the second.

In the case of `CC1CN(CCOc2ccccc2[N+](=O)[O-])CC(C)O1` (configuration not stated), the Potency is reported as 25.1 µM (active).
For `C=CCN(CC=C)CCOc1ccccc1[N+](=O)[O-]`, the Potency was 39.8 µM (active).
With `CN=C1C=C/C(=N/N=c2\ccn(O)cc2C)C=C1C` the Potency was 35.5 µM (active).
`CSc1nnc(NC(=O)c2nc(S(=O)(=O)Cc3ccc(C)cc3)ncc2Cl)s1` was tested, and the Potency was 56.2 µM (active).
With `Cc1ccc(CN2CCN(c3ncccn3)CC2)c(C)c1` the Potency was 50.1 µM (active).
With `Cc1ccc(CN2CCN(/N=C/c3ccco3)CC2)c(C)c1` the Potency was 50.1 µM (active).
For `COc1ccc(-c2nn(-c3ccccc3)cc2/C=C2/SC(=S)N(CCCC(=O)O)C2=O)c(C)c1`, the Potency was 50.1 µM (active).
`CN(C)S(=O)(=O)c1cccc(-c2nn(-c3ccccc3)cc2/C=C2\SC(=S)N(CC(=O)O)C2=O)c1` was tested, and the Potency was 50.1 µM (active).
For `Cc1ccc(-c2nn(-c3ccccc3)cc2/C=C2\SC(=S)N(CCCCCC(=O)O)C2=O)o1`, the Potency was 6.31 µM (active).
For `CC(C)CC(=O)N1CCN(Cc2ccccc2Br)CC1`, the Potency was 50.1 µM (active).
For `COc1ccc(/C=C2/C(=O)N(c3ccccc3)N=C2C)c(OC)c1`, the Potency was 11.2 µM (active).
`O=C(NCCCn1ccnc1)C(=O)NCC1OCCN1S(=O)(=O)c1cc(F)ccc1F` (configuration not stated) was tested, and the Potency was 7.94 µM (active).
For `c1ccc(CSc2nnc(-c3ccco3)c(-c3ccco3)n2)cc1`, the Potency was 20 µM (active).
With `Clc1ccccc1CSc1nnc(-c2ccco2)c(-c2ccco2)n1` the Potency was 14.1 µM (active).

Going from `Cc1ccc(CN2CCC(CNC(=O)c3cnn(-c4ccc(C)cc4)c3C3CCN(C(=O)OC(C)(C)C)CC3)CC2)cc1` to `Cc1ccccc1CS(=O)(=O)CC1Nc2ccc(C(=O)NCc3ccc(Cl)cc3)cc2NC1=O` (configuration not stated), the “activity change, negative = inhibition” value rises from -7.01% [at 57.1 µM] to 5.28% [at 57.1 µM].

`CC1(C)N=C(SCc2ccccc2Cl)c2ccccc2N1` was tested, and the “activity change, negative = inhibition” value was 162% [at 57.1 µM].
